Assay results published in PubChem BioAssay.
Values without a mark were called inactive. Activity calls are given as the source filed them. Unless noted, no stated cut-off is given here; in the data, active means inhibition above about 30%; inactive means the rest.

What was measured:
[1] = target: Nuclear receptor coactivator 3 (Homo sapiens) (UniProt Q9Y6Q9); assay: NCOA3 GAL4-fusion reporter inhibition – cell-based, luminescence, quadruplicate, confirmation (AID 588792;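 active means mean inhibition over 43.08%, the solvent-only control mean plus 3 SD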;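 further: 0% = DMSO treated cells and 100% = gossypol at 36 µM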); conditions: HEK293 GAL4-SRC3 luciferase reporter, at 3.6 µM, hits give high values
Nuclear receptor coactivator 3 (Homo sapiens), sequence (Q9Y6Q9 whole entry, looked up, the tested form may be a part): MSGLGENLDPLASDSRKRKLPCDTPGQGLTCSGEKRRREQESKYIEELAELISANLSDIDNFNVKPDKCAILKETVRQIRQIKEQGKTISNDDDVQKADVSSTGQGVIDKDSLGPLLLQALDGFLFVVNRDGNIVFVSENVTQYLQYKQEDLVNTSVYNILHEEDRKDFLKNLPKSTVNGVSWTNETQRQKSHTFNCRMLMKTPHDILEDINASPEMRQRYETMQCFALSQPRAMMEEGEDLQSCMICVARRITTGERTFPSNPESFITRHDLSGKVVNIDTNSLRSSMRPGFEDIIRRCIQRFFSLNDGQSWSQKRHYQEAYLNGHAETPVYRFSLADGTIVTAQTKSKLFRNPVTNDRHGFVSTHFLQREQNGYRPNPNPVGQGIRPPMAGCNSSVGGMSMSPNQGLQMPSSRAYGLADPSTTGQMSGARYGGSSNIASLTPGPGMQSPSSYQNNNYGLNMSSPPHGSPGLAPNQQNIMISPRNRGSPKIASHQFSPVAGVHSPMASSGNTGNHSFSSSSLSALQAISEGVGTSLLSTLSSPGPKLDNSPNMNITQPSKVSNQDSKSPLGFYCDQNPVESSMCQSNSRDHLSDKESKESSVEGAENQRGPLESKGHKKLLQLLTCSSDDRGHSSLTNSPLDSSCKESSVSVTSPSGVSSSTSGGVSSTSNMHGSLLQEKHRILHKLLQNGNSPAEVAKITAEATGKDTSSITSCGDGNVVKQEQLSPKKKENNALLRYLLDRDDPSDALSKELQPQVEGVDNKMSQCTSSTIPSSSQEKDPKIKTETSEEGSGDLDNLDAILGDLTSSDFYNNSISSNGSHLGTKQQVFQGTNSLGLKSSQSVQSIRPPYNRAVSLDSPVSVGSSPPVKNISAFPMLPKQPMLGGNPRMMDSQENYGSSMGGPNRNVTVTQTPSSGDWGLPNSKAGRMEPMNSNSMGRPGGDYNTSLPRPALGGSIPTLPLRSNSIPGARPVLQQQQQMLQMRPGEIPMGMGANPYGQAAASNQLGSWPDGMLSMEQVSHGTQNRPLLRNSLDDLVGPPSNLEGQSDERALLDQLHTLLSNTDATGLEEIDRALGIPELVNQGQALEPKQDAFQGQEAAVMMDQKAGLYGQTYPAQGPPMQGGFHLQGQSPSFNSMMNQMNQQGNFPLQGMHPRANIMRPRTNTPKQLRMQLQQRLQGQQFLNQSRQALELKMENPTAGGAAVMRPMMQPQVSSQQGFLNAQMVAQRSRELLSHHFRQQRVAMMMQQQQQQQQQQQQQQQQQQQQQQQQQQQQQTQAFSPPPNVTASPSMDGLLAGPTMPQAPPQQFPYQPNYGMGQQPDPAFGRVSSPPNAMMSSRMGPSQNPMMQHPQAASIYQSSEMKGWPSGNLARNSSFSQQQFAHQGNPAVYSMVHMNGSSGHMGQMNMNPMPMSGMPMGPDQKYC

[2] = tested on: transactivating tegument protein VP16 (Human herpesvirus 1), Gal4-VP16 luciferase reporter; assay: repression of VP16-driven luciferase reporter – cell-based, luminescence, high throughput, counter-screen for SRC3 inhibitor project (AID 588794); conditions: mammalian cells, at 3.6 µM, hits give high values

SMILES	inhibition [1] [%]	inhibition [2]
C=CCc1cccc(/C=N/NC(=O)CCC(=O)Nc2ccc(F)cc2)c1O	26.2	21.1%
CCOc1ccc(-c2cc(C)n3nc(C(N)=O)cc3n2)cc1	32.9	23.3%
CCOc1ccccc1/C=C/c1onc(C)c1S(=O)(=O)N1CCC(C(=O)N(CC)CC)CC1	5.63	3.37%
COc1ccc(Cl)cc1C(=O)Nn1c(-c2cccs2)nc2ccccc2c1=O	25.5	22.1%
Cc1ccc(-c2nc(CS(=O)CC(=O)NCCCN3CCN(Cc4ccccc4)CC3)c(C)o2)cc1 (centres undefined)	20.1	8.49%
c1ccc(CN2CCN(c3ncnc4c3[nH]c3ccccc34)CC2)cc1	8.1	29.9% (active)
O=C(Nc1sc2c(c1C(=O)O)CCCC2)c1ccc(Cl)cc1	30.9	50.5% (active)
COc1ccc(-c2csc(NC(=O)c3ccc(S(=O)(=O)N4CCc5ccccc5C4)cc3)n2)cc1	25.1	24.1%
CCCC(=O)NC(c1ccc2c(c1)OCO2)c1cc(Cl)c2cccnc2c1O (centres undefined)	40.7	25.3%
Cc1c(P(=S)(c2ccccc2)c2ccccc2)[n+]2ccccc2n1CCc1ccccc1	25.9	22%
CC1CCCCC1NC(=O)Cn1cnc2ccccc2c1=O (centres undefined)	10.5	-4.34%
COc1cc(/C=C(/C(=O)c2cccs2)c2nc3ccccc3[nH]2)cc(OC)c1O	31.4	12.1%
